Measured values from PubChem BioAssay AID1839 (Johns Hopkins Ion Channel Center, 2009).
In all, about 2,400 compounds went through this assay and about 220 (9.2%) were called active. Shown is part of a subset that was picked to be rich in actives. A number with no mark means an inactive call.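 The calls were made as follows: active = signal change above the mean of dofetilide-free buffer controls plus 3 SD, so a positive margin; inactive = the rest.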

Test: thallium signal changes without hERG – cell-based, CHO-K1 parental line, FluxOR thallium flux, counter-screen for hERG block protection project, confirmation (AID 1839);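 also: compounds applied alone with no dofetilide to cells lacking hERG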
Details: CHO-K1 parental cells, FluxOR thallium flux fluorescence; at 10 µM

| Structure (SMILES) | signal change vs control minus 3*SD hit threshold (margin above threshold, higher = more increase) |
| --- | --- |
| CCN(CC)c1ccc(NC(=S)NC(=O)c2cccs2)cc1 | -20.8% |
| CCNC(=S)Nc1scc(-c2ccccc2)c1C(=O)OCC | -20.8% |
| O=C(c1c(O)c2ccccc2oc1=O)C1CCCCC1 | -22% |
| c1ccc(SSc2ccccn2)nc1 | -36.9% |
| CCc1ccc2[nH]c(O)c(N=Nc3nc(-c4ccccc4)cs3)c2c1 | -38.8% |
| COc1ccc(C(=O)NNC(=O)C(=O)Nc2ccc(C)c(Cl)c2)cc1 | -14.1% |
| O=C(NC(=S)Nc1nc(-c2ccccc2)cs1)c1ccco1 | -21.2% |
| CCCCCn1c(=S)[nH]c2ncccc2c1=O | -0.3% |
| Oc1c(Cl)cc(Cl)cc1C=Nc1ccc(Br)cc1 | 12.8% (active) |
| O=c1[nH]c2ccc(S(=O)(=O)NCc3ccccc3)cc2[nH]1 | -30.8% |
| COc1ccccc1C(=O)NNC(=O)C(=O)NC1CCCCC1 | 14.6% (active) |
| CCOC(=O)C1=C(O)c2ccccc2C(=O)/C1=C\c1ccc(CC)cc1 | -14.9% |
| Cc1cc(C)c(C(=O)c2ccc(C(=O)N3CCCCC3)cc2)c(C)c1 | -37.3% |
| CC1=CCC[C@@H]2[C@@](C)(CC/C(C)=C/C(=O)O)[C@H](C)CC[C@@]12C | 7.9% (active) |
| CCCCCCCC/C=C\CCCCCCCC(=O)O | -20.7% |
| CCC(Cc1ccccc1)n1c(=S)[nH]c2ccccc2c1=O (stereo not given) | -32.2% |
| CC(C)(C)c1ccc(C(=O)NC(=S)Nc2nc3c(s2)CCCC3)cc1 | -9.2% |
| COc1cccc(NC(=O)c2nn(-c3ccc(OC)cc3OC)c(=O)c3ccccc23)c1 | -26.1% |
| CC(Oc1ccc(Br)cc1)c1nc2c3ccccc3nc(=S)n2[nH]1 (stereo not given) | -25% |
| O=C(NC(=S)Nc1nc2c(s1)CCCC2)c1ccc(C(=O)c2ccccc2)cc1 | -36.7% |
| CCOC(=O)c1sc(NC(=S)NC(=O)c2cccc(OC)c2)nc1C | -15.5% |
| Cc1ccc(C(C)NC(=O)C2CCCC2)cc1C (stereo not given) | 0.7% (active) |
| Cc1cccc(C(=O)NC(=S)N(C)C2CCCCC2)c1 | -9.9% |
| CCCOC(=S)NC(=O)c1sc2ccccc2c1Cl | -4% |

| Structure (SMILES) | signal change vs control minus 3*SD hit threshold (margin above threshold, higher = more increase) |
| --- | --- |
| CCC(=O)N1CCN(c2nc(CC)nc3sc4c(c23)CCCC4)CC1 | -56% |
| COc1ccc(C(=O)CC(=O)C(=O)Nc2ccc(C)cc2Cl)cc1 | -13.5% |
| S=c1nc(SCc2ccccc2)[nH]c2ccccc12 | 40.3% (active) |
| COc1cccc(C(=O)NNC(=O)C(=O)Nc2ccc(C)c(Cl)c2)c1 | 13.6% (active) |
| COC(=O)C1CCCN1C(=O)COc1ccc(Cl)cc1Br (stereo not given) | -25.2% |
| O=C(COc1ccc2c3c(c(=O)oc2c1)CCC3)N[C@@H](Cc1ccccc1)C(=O)O | -5.5% |
| O=C1CSC(=S)N1/N=C/c1cc(Br)ccc1O | -42.6% |
| CCOC(=O)C1CCN(C(=O)COC(=O)c2nn(C)c(=O)c3ccccc23)CC1 | -33.9% |
| O=C1Nc2ccc(Br)cc2C1Cc1ccccc1F (stereo not given) | -42.3% |
| Cc1ccc(OCCC(=O)OC(C)C(=O)NC2CC2)cc1 (stereo not given) | -26.5% |
| CSc1nc2sc3c(c2c(=S)[nH]1)CC(C)(C)OC3 | 31.8% (active) |
| O=c1c(Cc2ccccc2)c(O)nc2n1CCCS2 | -25.5% |
| Cc1ccc(Cn2nnc3c(=O)n(CC(=O)N4CCCc5ccccc54)cnc32)cc1 | -24.6% |
| O=C(NC(=S)Nc1ccccc1)c1cccs1 | -16.6% |
| COc1ccc(S(=O)(=O)N2CCN(C(=O)CNC(=O)c3ccc4c(c3)OCO4)CC2)cc1 | -26.4% |
| O=C(Nc1ccc(Cl)c(Cl)c1)Nc1nnc(CSc2ccccc2)s1 | -17.6% |
| NC(=O)c1nn2c(C(F)(F)F)cc(-c3ccccc3)nc2c1Br | -26% |
| COc1ccc(-c2cc(C(=O)N3CCCC3)no2)cc1OC | -5.8% |
| CC1(C)Cc2c(sc3[nH]c(=S)n(Cc4ccccc4)c(=O)c23)CO1 | -22.2% |
| CCc1ccc(/C=C/C(=O)c2cc(Br)ccc(=O)c2O)cc1 | -23.5% |
| CCOc1ccc2nc(/N=C/c3c(C)[nH]n(-c4ccc(C)cc4)c3=O)sc2c1 | 33.5% (active) |
| Cc1ccc(S(=O)(=O)N(C)C)cc1NC(=S)NC(C)CCCC(C)C (stereo not given) | -30.7% |
| CCCCn1c(-c2csc(C(C)C)c2)n[nH]c1=S | -20.9% |
| COC(=O)c1c(NC(=O)CN2CCOCC2)sc2c1CCC(C)C2 (stereo not given) | -31.2% |

| Structure (SMILES) | signal change vs control minus 3*SD hit threshold (margin above threshold, higher = more increase) |
| --- | --- |
| Cc1ccc(N=Nc2ccc(O)c3ncccc23)cc1 | -33.4% |
| COc1ccc(NC(=S)NC(=O)c2ccc(Br)o2)cc1 | -13.4% |
| Cc1ccc(C(C)NC(=O)c2cccs2)cc1C (stereo not given) | -16.2% |
| O=c1c2cc(Br)ccc2nc(-c2ccc(Cl)cc2)n1O | 48.2% (active) |
| CSc1nc(C)c(Cc2ccccc2)c(=O)[nH]1 | -30.6% |
| COc1cccc(C(=O)NNC(=O)C(=O)Nc2cccc3ccccc23)c1 | 11.1% (active) |
| N#Cc1ccc(-c2nc3ccc(Br)cc3c(=O)n2O)cc1 | -5.1% |
| COc1ccccc1NC(=O)C(=O)NNC(=O)c1ccco1 | 6.5% (active) |
| S=C(N/N=C/c1ccccc1Cl)Nc1cccc(Cl)c1Cl | -4.6% |
| CC1CCN(C(=S)NC(=O)c2cccs2)CC1 | -12% |
| CC(=O)N1c2ccc(N=Cc3cc(Br)cc(Br)c3O)cc2CC1C (stereo not given) | 1.6% (active) |
| Cc1ccc(C(=O)N2CCN(c3ccccc3)CC2)cc1S(=O)(=O)N1CCCC1 | -7.2% |
| COc1cc(NC(=O)c2ccccc2)c(OC)cc1NC(=O)Cc1ccc(Br)cc1 | -10.9% |
| Cc1noc(C)c1-c1nnc(-c2ccc(C(F)(F)F)cc2)o1 | -18.1% |
| Cc1cccc(NC(=S)NC(=O)c2ccc(Br)o2)c1 | 9.1% (active) |
| CC1CCCCC1NC(=S)NC(=O)c1sc2ccccc2c1Cl (stereo not given) | -26.5% |
| CN(c1ccccc1)S(=O)(=O)c1ccc(Cl)c(C(=O)Nc2nn[nH]n2)c1 | -24.2% |
| C#CCN1C(=O)S/C(=C\c2ccc(-c3ccc(C(=O)O)cc3C)o2)C1=O | -26.1% |
| S=c1nc(Cc2ccccc2)[nH]c2ccccc12 | 36% (active) |
| CC(/C=C1\SC(=S)N(NS(=O)(=O)c2ccccc2)C1=O)=C\c1ccccc1 | -11.8% |
| CCOC(=O)Cc1csc(NC(=S)NC(=O)c2ccccc2C)n1 | -13.6% |
| CCc1ccc2nc(NC(=O)c3cc(C)on3)sc2c1 | -21.2% |
| CC(C)COc1ccc(-c2nn(-c3ccccc3)cc2C(=O)Nc2nccs2)cc1 | -25.4% |
| CC(C)(C)c1cc(C(=O)NNC(=O)c2ccc(Cl)cc2)no1 | -1.2% |

| Structure (SMILES) | signal change vs control minus 3*SD hit threshold (margin above threshold, higher = more increase) |
| --- | --- |
| O=C(Cn1nnc(-c2cccc(C(F)(F)F)c2)n1)N1CCCCCC1 | -29.6% |
| O=C(NC(=S)NCCc1ccccc1)c1cccc(Cl)c1 | -28.3% |
| COc1ccc(-n2nc(C)cc2Nc2ccccc2C(=O)O)cc1 | 0.3% (active) |
| COC(=O)c1ccc(C(=O)NC(=S)Nc2nc3c(s2)CCCC3)cc1 | 2% (active) |
| CCc1ccc(NC(=O)C(=O)NNC(=O)c2ccc(OC)cc2)cc1 | 21.6% (active) |
| Cc1ccc2nsnc2c1S(=O)(=O)Nc1cccc2nsnc12 | -18.7% |
| COCc1cc(C)nc(OCC(=O)N/N=C/c2ccc(-c3cc([N+](=O)[O-])ccc3Cl)o2)c1C#N | -29.8% |
| Cc1cccc(/N=C/c2sc3ccccc3c2O)n1 | -19.2% |
| O=C(/C=C/c1ccccc1)c1cc(Br)ccc(=O)c1O | -22.9% |
| O=C(NC(=S)Nc1nc2ccccc2s1)c1ccco1 | 9.2% (active) |
| CCN(c1ccccc1)S(=O)(=O)c1ccc(NC(=S)NC(=O)c2ccc(Br)o2)cc1 | -20.8% |
| Cc1ccc(O)c(C(=O)CC(=O)c2ccccc2Cl)c1 | -27.9% |
| COc1cc(NC(=O)c2ccccc2OCc2ccccc2)cc(OC)c1OC | -34.3% |
| CC1CCc2c(sc(NS(=O)(=O)c3ccccc3)c2C(=O)OC(C)C)C1 (stereo not given) | 5.8% (active) |
| CCCSc1cc(NCCOC(C)=O)c([N+](=O)[O-])c2nonc12 | -28.6% |
| Cc1ccc(NC(=S)N2CCN(c3ccccc3F)CC2)c(C)c1 | -24.2% |
| COc1ccc(CCn2c(S)nc3ccccc3c2=O)cc1 | -22.5% |
| COC(=O)C1=NN(C(=O)c2cccc(Br)c2)C(O)(c2ccc(Cl)cc2)C1 (stereo not given) | 64.5% (active) |
| CCCCC(=O)Nc1ccc(NCc2ccc(C)s2)cc1 | -5.7% |
| Cc1cc(C(=O)NNC2CC(=O)N(c3ccc4ccccc4c3)C2=O)c(C)o1 (stereo not given) | -24.7% |
| Cc1ccc(N2CCN(C(=O)N3CCCC3)CC2)cc1C | -15.1% |
| Cc1ccc(Cc2c[nH]c(=S)s2)cc1 | -4.6% |
| CNc1nc(N)nc(OC(C(F)(F)F)C(F)(F)F)n1 | -25.1% |
